One assay deals with C17orf103. The experiment in a line: pooled miR-30 sensor sort-seq; sequence = guide strand. As to conditions: shRNA.
For TAGGCATCTGGGACCTCGGTGT, the sensor-assay potency score (higher = more potent) is -0.272.
Consider TCATGACATCCGTTGAGCCGGA, for which the sensor-assay potency score (higher = more potent) is -0.377.
Still for that read-out and setting: to ACGTACTTCTGGATGTACCAGC belongs -1.62; to TACTTCTGGATGTACCAGCAGG, -1.01; to TCTCCTTGACGTACTTCTGGAT, -0.358.

The next assay concerns the target C17orf48. The description is as above. As to conditions: shRNA.
Consider TTGAGGACTATTCAGTTCCGTA, for which the sensor-assay potency score (higher = more potent) was -1.1.
Same read-out and setting: with TATACTGTGCATTATATCCATC the figure was -0.953.
Sequence TAGTGTTAAGTTTAGAGTGTGT showed a sensor-assay potency score (higher = more potent) of 0.18.
In the case of TACACTGCTCGTATTTTGGAGA, the sensor-assay potency score (higher = more potent) was -0.905.
On the same count and under the same terms, to TGATCTTCTAGAAACTTAGTGT belongs 0.0518; to TTCAACATCATTTTGTCAGGAT, 1.06.
Consider ATCTTCTAGAAACTTAGTGTTA, for which the sensor-assay potency score (higher = more potent) was -1.09.
Same read-out and setting: with TATCTTCATACACTGCTCGTAT the figure was 0.128; with TTCAATAACTCCTTCTAGGTTG, -0.121; with TATGTCTGTAGTATCGCCGCCT, -0.223.
Still for that read-out and setting: to ATCGATGATATCTCCAAGCTGA belongs -0.464; to TTCTTGTAATTCATAATTCTAT, -1.

In another assay the target is C17orf64. Described as above. The settings on record: shRNA.
In the case of ATCTTTCTTGACATGGTCCTGG, the sensor-assay potency score (higher = more potent) is -0.00122.
On to TTGGGCAGACTGTCTTCCCGGT, for which the sensor-assay potency score (higher = more potent) was -0.108.
Turning to TGTACTTGTAAAGTCGGCGAAG, the sensor-assay potency score (higher = more potent) is -0.717.
With TTCATGCCGCTGATGTTGCTGT, the sensor-assay potency score (higher = more potent) was -0.699.
The same measure, in the same setting: with TTTTTGATAAGGACAATTCTTT the figure was -0.341.
Take TTTCTTGACATGGTCCTGGGAT: the sensor-assay potency score (higher = more potent) was -0.0819.
Turning to TTCCTTTATCCTCTTCCTCTTG, the sensor-assay potency score (higher = more potent) was -0.925.
Still for that read-out and setting: with TTTATTCCTAATTAAGACCTGA the figure was 0.154; with TTGAGTTTTGGTTTTTGAGAAA, -0.844; with TTAAAGAATCTTTCTTGACATG, -1.34.
With TCTTTCTTGACATGGTCCTGGG, the sensor-assay potency score (higher = more potent) is -0.903.
On the same count and under the same terms, to TTGGTGTACTTGTAAAGTCGGC belongs -0.519.

The next assay addresses C17orf71. The description is as above. The settings on record: shRNA.
With TTCATCTTCAGCTCTAGTCCTG, the sensor-assay potency score (higher = more potent) is 0.0154.
On the same count and under the same terms, with TTAGCTTCCAGTCTTTGCCAAC the figure was -1.08; with TTCCACAACACTTTTCTTCCAG, 0.741.
Still for that read-out and setting: with TTTCTTGCTTAGAACTAGCTCC the figure was 0.179; with TTGACTGGTAGGCACTGTGGGC, -0.647; with TTGTGTCTAAGTCTCCTTCATC, -0.792.
Still for that read-out and setting: to TATTGTGATATAGCACAGGCGG belongs -1.08; to TACTTGACCATGAACTTCTGGA, 0.427; to TCATCTTCAGCTCTAGTCCTGA, -0.0647.
Turning to TTTAAGTTTATCAGCATCCGAA, the sensor-assay potency score (higher = more potent) is -0.269.
The same measure, in the same setting: to TTTGCCAACTGGACAATCCTTA belongs 0.137.

Source of the values: the OligoGym collection.
Also: reference of the scale not given here.
